Source: PubChem
Methyltransferases – Primary Screen for Target Class Profiling of Small Molecule Inhibitors of Methyltransferases | purified enzyme, MTase-Glo SAH luminescence; active compounds read low | calls only at 40 µM | 25,000 compounds, 3.9% hits; call rule not given here
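Each enzyme was reacted with SAM and its substrate, with compounds tested once at 40 uM; SAH formed was read by MTase-Glo luminescence.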
* marks the source's active call; other numbers are inactive results; i = inactive; + = active, no number; ! = a repeat was not active. The full list was thinned out, with hits kept by preference. On the % scale 0 is the no-effect control and ±100 the full control effect.

SMILES | Methyltransferases
COc1ccc(OC)c(NC(=O)c2sc(=S)n3c2[nH]c(=O)c2ccc(Cl)cc23)c1 | +
Cc1nccnc1CN1CCC2(CC1)CCN(Cc1ncc[nH]1)CC2CO (stereo unspecified) | i
COc1ccc(N2CCN(S(=O)(=O)c3ccc4c(c3)n(C)c(=O)n4C)CC2)cc1 | i
O=S(=O)(Nc1cc(Cl)c(Oc2cnc3ccccc3c2)c(Cl)c1)c1ccc(Cl)cc1Cl | +
CC1(C(=O)NCc2ccc(F)cc2)Cn2cnc(C(=O)NCCc3ccccc3)c2C(=O)N1C1CC1 (stereo unspecified) | i
CCNC(=O)N1CCC(NC(=O)c2cccc(CCC(C)(C)O)c2)CC1 | i
O=C(O)c1cc(-c2cccc(CO)c2)cc(S(=O)(=O)NC2CCCC2)c1 | i
O=c1cc(N2CCOCC2)oc2c(NCC3CCOCC3)nccc12 | i
CNC(=O)[C@@H]1C[C@H](Oc2ccccc2)CN1S(=O)(=O)c1ccc2c(c1)CCC2 | i
Cc1ccc(C)c(S(=O)(=O)c2nnn3c2nc(N2CCCC2)c2ccccc23)c1 | i
O=S(=O)(c1ccccc1)N1CCCC(Cc2noc(-c3ccncc3)n2)C1 (stereo unspecified) | i
Cc1c(CN2CCN(S(C)(=O)=O)CC2)sc2c(N3CCOCC3)nc(-c3cnc(N)nc3)nc12 | +
CS(=O)(=O)NC1CCN(c2cc(C3CC(N)C3)nc(N)n2)CC1 (stereo unspecified) | i
CC1=CC(=O)CC(C)(C)C1/C=C/C(C)OC1OC(COC2OCC(O)C(O)C2O)C(O)C(O)C1O (stereo unspecified) | i
C=C(CO)C(=O)O[C@H]1C[C@@]23O[C@@H]2CC/C(=C/[C@H]2OC(=O)C(=C)[C@H]12)CO[C@H]3O | i
COCCNC(=O)c1ccc(-c2ccc(N3CCCCC3)nc2)cc1 | i
CCOc1cc2oc(=O)cc(-c3ccccc3)c2cc1Cl | i
CC(C)CN1CC(COc2ccc3ccccc3c2)Oc2ccnc(-c3ccc(OCC(=O)O)cc3)c2C1=O (stereo unspecified) | i
CCCCN1C(=O)c2ccc(-c3ccco3)n2CC1(C)C(=O)NC1CCCCCCC1 (stereo unspecified) | i
C=C(C(=O)O)[C@@H]1CC[C@@]2(C)CC[C@H](O)[C@@]2(C(C)=O)C1 | +
C[S+](CC[C@H](N)C(=O)[O-])C[C@H]1O[C@@H](n2cnc3c(N)ncnc32)[C@H](O)[C@@H]1O (stereo partly specified) | i
CN1C(=O)c2cc(C(=O)NC3CCN(Cc4ccccc4)CC3)nn2CC1(C)C(=O)NCc1ccc(F)cc1 (stereo unspecified) | i
N[C@@H](Cc1c[nH]c2ccc(O)cc12)C(=O)O | i
COc1ccccc1OC1(C(=O)O)CCN(Cc2ccc(-c3ccn[nH]3)o2)CC1 | i
O=C(C1CCCC1)N1CC2(CCN(Cc3cccnc3)CC2)Cc2ccccc21 | i
SMILES | Methyltransferases
O=C(Nc1ccc(F)c(Cl)c1)N1CCn2cccc2C1Cc1ccccc1 (stereo unspecified) | +
O=C(NC1CCCCC1)N1CCCCCC1c1nc(-c2ccncc2)no1 (stereo unspecified) | i
CCCCN1C(=O)c2cc(C(=O)Nc3ccc(CC)cc3)nn2CC1(C)C(=O)NC1CCCC1 (stereo unspecified) | i
CN(C1CCc2nn(CC3CC3)c(=O)n2CC1)S(=O)(=O)c1ccc(C#N)cc1 (stereo unspecified) | i
COCCn1c(C)cnc1CCNC(=O)NCC(C)C | i
O=C(c1cc(O)c(O)c([N+](=O)[O-])c1)c1ccccc1F | +
c1ccc(CCc2nc3nccc(-c4cccnc4)n3n2)cc1 | i
O=C(NCc1ccon1)C1CCCN(C2CCN(c3nc4ccccc4o3)CC2)C1 (stereo unspecified) | i
COC(=O)c1ncn2c1C(=O)N(Cc1ccc(OC)cc1OC)C(C)(C(=O)NC1CCCCCC1)C2 (stereo unspecified) | i
CCCSCCCN1C(=O)c2cc(-c3ccc(OC)cc3)nn2CC1(C)C(=O)NCc1ccccc1 (stereo unspecified) | i
O=C(c1ccc2c(=O)nc3c(-c4ccccc4)n[nH]n3c2c1)N1CCN(c2ccccc2)CC1 | i
COCCCN1C(=O)c2cc(-c3ccc(OC)cc3)nn2CC1(C)C(=O)NCc1ccccc1OC (stereo unspecified) | i
CC(C)CCNC(=O)C1c2c(n(C)c3ccccc23)SCC(=O)N1Cc1ccccc1Cl (stereo unspecified) | i
COc1cc2nc(N3CCCC3)nc(NCCCCCN3CCCC3)c2cc1OC | +!
OCc1ccc(CN2C[C@H](O)C[C@H]2c2nc(-c3ccc(F)cc3)no2)o1 | i
C[C@@H]1O[C@@H](O[C@@H]2[C@@H](O)[C@H](O[C@H]3[C@H](O[C@H]4CC[C@@]5(C)C(CC[C@]6(C)C5CC=C5[C@@H]7CC(C)(C)CC[C@]7(C(=O)O[C@@H]7O[C@H](CO)[C@@H](O)[C@H](O)[C@H]7O)CC[C@]56C)C4(C)C)O[C@H](C(=O)O)[C@@H](O)[C@@H]3O)OC[C@H]2O)[C@H](O)[C@H](O)[C@H]1O (stereo partly specified) | i
COc1cccc(C(=O)NC2CCCN(c3ccc4nnc(C5CC5)n4n3)C2)c1 (stereo unspecified) | i
